Data taken from PubChem BioAssay (EPA / NIEHS).
Records with an inconclusive call do not appear. The source made the active and inactive calls. How the source made its calls: active means hit-call score of the fitted dose curve at least 0.9, where 1 is the maximum; inconclusive means response in the unintended direction; inactive means score below 0.9.

What was measured:
[1] = test system: zebrafish Estrogen Receptor (ER2a), gene 317734; assay: ATG_zfER2a_XSP2: Attagene TRANS-FACTORIAL Multi-Species (XSP2) HepG2 Assay for zebrafish Estrogen Receptor (ER2a) (AID 2283818);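 further: hits raise reporter mRNA so AC50 reflects activation of zebrafish ER2a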
Procedure, shortened: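 HepG2 cells transiently transfected with GAL4-UAS reporter units and chimeric zebrafish ER2a-Gal4, exposed 24 h; medium contains 3 nM 6-alpha-fluorotestosterone and 1.5 nM norgestrel. Reporter mRNA quantified by RT-PCR, HpaI digestion, capillary electrophoresis; gain versus DMSO.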

[2] = test system: frog Estrogen Receptor (ER), gene 398734; assay: ATG_frER1_XSP2: Attagene TRANS-FACTORIAL Multi-Species (XSP2) HepG2 Assay for frog Estrogen Receptor (ER) (AID 2283821);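 further: hits raise reporter mRNA above DMSO baseline so potency means agonist or activator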
Procedure, shortened: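 HepG2, transient MRTU transfection, chimeric NR-GAL4/UAS reporters; 24 h compound exposure, 24-well. Readout: reporter mRNA via RT-PCR + capillary electrophoresis, fluorescence. Positive fit vs DMSO baseline.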

[3] = ATG_M_19_XSP2: Attagene TRANS-FACTORIAL Multi-Species (XSP2) HepG2 Assay for M32 Transcription Factor (Internal Marker) (AID 2283822)
Procedure, shortened: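 Internal background marker in a multi-species nuclear receptor TRANS panel: transfected HepG2 cells exposed 24 h, with 3 nM 6-alpha-fluorotestosterone and 1.5 nM norgestrel present. Readout is RT-PCR of reporter transcripts resolved by capillary electrophoresis, gain-of-signal versus DMSO.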

[4] = test system: zebrafish Estrogen Receptor (ER2b), gene 317733; assay: ATG_zfER2b_XSP2: Attagene TRANS-FACTORIAL Multi-Species (XSP2) HepG2 Assay for zebrafish Estrogen Receptor (ER2b) (AID 2283823);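 further: fitted upward as reporter gain over DMSO so potency reflects activation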
Procedure, shortened: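 Cells used were HepG2, transiently transfected with chimeric nuclear receptor-Gal4 reporter units. After 24 h of chemical treatment, reporter transcripts were amplified by RT-PCR, labelled and sized by capillary electrophoresis, with induction analysed relative to DMSO.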

[5] = target: Estrogen receptor (Homo sapiens) (UniProt P03372); assay: ATG_hERa_XSP2: Attagene TRANS-FACTORIAL Multi-Species (XSP2) HepG2 Assay for human Estrogen Receptor (ERa) (AID 2283827)
Procedure, shortened: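 HepG2 cells transiently transfected with multiplexed GAL4-UAS reporters driven by chimeric receptor-Gal4 proteins, dosed 24 h with 3 nM 6-alpha-fluorotestosterone and 1.5 nM norgestrel present. Reporter mRNA by RT-PCR and capillary electrophoresis; gain-of-signal fit versus DMSO.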

[6] = test system: frog Estrogen Receptor (ER2), gene 100174814; assay: ATG_frER2_XSP2: Attagene TRANS-FACTORIAL Multi-Species (XSP2) HepG2 Assay for frog Estrogen Receptor (ER2) (AID 2283828)
Procedure, shortened: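 Human liver HepG2, transient MRTU transfection (TRANS format, exogenous NR–Gal4). 24 h cpd exposure. Total RNA → RT → PCR → FAM label → HpaI cut → CE. Positive direction vs DMSO.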

[7] = ATG_M_32_XSP2: Attagene TRANS-FACTORIAL Multi-Species (XSP2) HepG2 Assay for M19 Transcription Factor (Internal Marker) (AID 2283826)
Procedure: ATG_XSP2_multi-species_TRANS is a cell-based, multiplexed assay created by modifying the existing Attagene TRANS-FACTORIAL system to include a panel of nuclear receptors from some or all the following species: human (Homo sapiens), mouse (Mus musculus), frog (Xenopus laevis), zebrafish (Danio rerio), chicken (Gallus gallus), and turtle (Chrysemys picta). The ECOTOX-FACTORIAL format uses HepG2, a human liver cell line, with measurements taken at 24 hours after chemical dosing in a 24-well plate. Xsp2 included 3 nM 6-alpha-fluorotestosterone and 1.5 nM norgestrel to stimulate the androgen receptor.ATG_M_32_XSP2 is one of 29 assay components measured or calculated from the ATG_XSP2_multi-species_TRANS assay. It is designed to make measurements of mRNA induction, a form of inducible reporter, as detected with fluorescence intensity signals by Reverse transcription polymerase chain reaction (RT-PCR) and Capillary electrophoresis technology.This assay endpoint, ATG_M_32_XSP2, was analyzed in the positive analysis fitting direction relative to DMSO as the negative control and baseline of activity. Using a type of inducible reporter, measures of mRNA for gain-of-signal activity can be used to understand the background control at the transcription factor-level as they relate to the gene. Furthermore, this assay endpoint can be referred to as a secondary readout, because this assay has produced multiple assay endpoints where this one serves a background control function. To generalize the intended target to other relatable targets, this assay endpoint is annotated to the background measurement intended target family, where the subfamily is internal marker.
Human liver HepG2 cells are transiently transfected with multiple reporter transcription units (MRTUs) in 6-well plates using FuGene 6 reagent (Roche; 3 ml FuGene/1 mg DNA). The MRTU constructs are regulated by a cis-regulating element (promoter). […] A major difference between the CIS and TRANS system is that in CIS activities of endogenous TFs are measured, whereas the TRANS assay evaluates changes in activities of exogenous, chimeric NR-Gal4 proteins. […] At the end of 24 hour incubation, total RNA was isolated using TriZol reagent (Invitrogen). The isolated RNA is then reverse-transcribed using oligo(dT) primer and Mo-MLV reverse transcriptase (Invitrogen) with DNAse I (Ambion) treatment for 30 min. The one-tenth of the produced cDNA was amplified by PCR using Taq DNA polymerase (Invitrogen) and two reporter sequence-specific primers. The PCR products were fluorescently labeled by primer extension with 6-arboxyfluorescein (6-FAM) 5'-labeled reporter sequence-specific primer (2 min at 95 C, 20 s at 68 C and 10 min at 72 C) and these products were digested with 5U of HpaI (New England Biolabs) for 2h at 37 C. The fragments were purified using Qiaquick PCR columns (Qiagen), analyzed on an ABI 3130xL genetic analyzer (Applied Biosystems) with peak positions identified by using a set of X-rhodamine (ROX)-labeled MapMarker1000 molecular weight standards (BioVentures). The raw capillary electrophoresis data was processed using Attagraph software (Attagene).

[8] = test system: chicken Androgen Receptor (AR), gene 422165; assay: ATG_chAR_XSP2: Attagene TRANS-FACTORIAL Multi-Species (XSP2) HepG2 Assay for chicken Androgen Receptor (AR) (AID 2283819);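 further: hits raise reporter mRNA above DMSO so potency is for activation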
Procedure, shortened: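 HepG2 cells transiently transfected with chicken AR–GAL4 chimeric reporter constructs, stimulated with 3 nM 6-alpha-fluorotestosterone plus 1.5 nM norgestrel, dosed 24 h. Reporter mRNA quantified by RT-PCR and capillary electrophoresis; gain of signal fitted versus DMSO.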

[9] = test system: frog Androgen Receptor (AR), gene 399456; assay: ATG_frAR_XSP2: Attagene TRANS-FACTORIAL Multi-Species (XSP2) HepG2 Assay for frog Androgen Receptor (AR) (AID 2283824);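 further: actives raise reporter signal above DMSO so AC50 reflects agonist-like induction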
Procedure, shortened: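 HepG2 cells transiently transfected with GAL4-UAS reporter units and frog (Xenopus laevis) AR-Gal4 chimera; reporter mRNA measured 24 h after dosing by RT-PCR and capillary electrophoresis. Gain of signal fitted relative to DMSO baseline.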

[10] = test system: zebrafish Androgen Receptor (AR), gene 100005148; assay: ATG_zfAR_XSP2: Attagene TRANS-FACTORIAL Multi-Species (XSP2) HepG2 Assay for zebrafish Androgen Receptor (AR) (AID 2283825);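 further: hits raise reporter mRNA above DMSO so AC50 reflects agonist-type gain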
Procedure: ATG_XSP2_multi-species_TRANS is a cell-based, multiplexed assay created by modifying the existing Attagene TRANS-FACTORIAL system to include a panel of nuclear receptors from some or all the following species: human (Homo sapiens), mouse (Mus musculus), frog (Xenopus laevis), zebrafish (Danio rerio), chicken (Gallus gallus), and turtle (Chrysemys picta). The ECOTOX-FACTORIAL format uses HepG2, a human liver cell line, with measurements taken at 24 hours after chemical dosing in a 24-well plate. Xsp2 included 3 nM 6-alpha-fluorotestosterone and 1.5 nM norgestrel to stimulate the androgen receptor.ATG_zfAR_XSP2 is one of 29 assay components measured or calculated from the ATG_XSP2_multi-species_TRANS assay. It is designed to make measurements of mRNA induction, a form of inducible reporter, as detected with fluorescence intensity signals by Reverse transcription polymerase chain reaction (RT-PCR) and Capillary electrophoresis technology.The assay endpoint ATG_zfAR_XSP2 was analyzed in the positive analysis fitting direction relative to DMSO as the negative control and baseline of activity. […] Furthermore, this assay endpoint can be referred to as a primary readout, because this assay has produced multiple assay endpoints where this one serves a reporter gene function. […]

Measured: AC50

Sequence of Estrogen receptor (Homo sapiens) (P03372 whole entry, looked up, the tested form may be a part): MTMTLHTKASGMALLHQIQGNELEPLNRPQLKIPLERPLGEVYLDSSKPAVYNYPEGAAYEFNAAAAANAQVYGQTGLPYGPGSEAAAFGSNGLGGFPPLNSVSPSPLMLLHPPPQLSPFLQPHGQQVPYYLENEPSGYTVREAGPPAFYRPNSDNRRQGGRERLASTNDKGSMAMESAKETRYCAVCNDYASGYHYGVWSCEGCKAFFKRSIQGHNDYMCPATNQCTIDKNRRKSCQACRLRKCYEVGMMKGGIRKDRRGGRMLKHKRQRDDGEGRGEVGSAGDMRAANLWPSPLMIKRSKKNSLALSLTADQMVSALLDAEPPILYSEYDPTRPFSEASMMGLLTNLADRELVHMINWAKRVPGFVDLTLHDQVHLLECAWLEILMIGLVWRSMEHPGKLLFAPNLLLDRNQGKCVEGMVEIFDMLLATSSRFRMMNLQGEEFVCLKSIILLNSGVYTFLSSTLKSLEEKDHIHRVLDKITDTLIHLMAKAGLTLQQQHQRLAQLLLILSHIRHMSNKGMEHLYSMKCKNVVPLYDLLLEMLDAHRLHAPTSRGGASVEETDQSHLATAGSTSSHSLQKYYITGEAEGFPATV

CON(C)C(=O)Nc1ccc(Cl)c(Cl)c1
inactive: [1] | [2] | [3] | [4] | [5]

CCCN(CCC)c1c([N+](=O)[O-])cc(S(N)(=O)=O)cc1[N+](=O)[O-]
active: [4] 40.4 µM | [5] 4 µM | [6] 22.4 µM
inactive: [1] | [2]

CCCC1COC(Cn2cncn2)(c2ccc(Cl)cc2Cl)O1 (stereo not drawn)
inactive: [7]
active: [2] 167 µM | [4] 39.5 µM | [6] 32.5 µM

CCCCNC(=O)OCC#CI
active: [4] 26.2 µM
inactive: [2] | [7] | [6]

COC(=O)N(OC)c1ccccc1COc1ccn(-c2ccc(Cl)cc2)n1
active: [5] 2.64 µM
inactive: [1] | [2] | [4] | [7]

OC(c1ccc(Cl)cc1)(c1cncnc1)c1ccccc1Cl (stereo not drawn)
active: [1] 26.5 µM | [4] 7.41 µM | [5] 0.941 µM | [6] 6.28 µM
inactive: [2] | [7]

CCCCC(CC)COC(=O)c1ccccc1C(=O)OCC(CC)CCCC (stereo not drawn)
active: [4] 8.7 µM
inactive: [2] | [5]

CC(C)Oc1cc(-n2nc(C(C)(C)C)oc2=O)c(Cl)cc1Cl
inactive: [8] | [2] | [9]
active: [1] 63.5 µM | [4] 59.1 µM | [5] 14.4 µM | [6] 26.8 µM

CCCCOC(=O)c1ccccc1C(=O)OCCCC
inactive: [1] | [8] | [3] | [7]
active: [2] 29 µM | [4] 79.3 µM | [5] 30.2 µM | [6] 80.3 µM

COc1ccc(C(c2ccc(OC)cc2)C(Cl)(Cl)Cl)cc1
inactive: [1] | [8] | [7]
active: [2] 8.82 µM | [4] 8.65 µM | [5] 12.1 µM | [6] 99.5 µM

CC(C)(C)c1ccc(CSc2cnn(C(C)(C)C)c(=O)c2Cl)cc1
not listed: [3] | [10]
inactive: all other assays above

COP(=S)(OC)Oc1nc(Cl)c(Cl)cc1Cl
inactive: [1] | [6]
active: [8] 22.9 µM | [2] 43 µM | [4] 87.2 µM | [9] 29.7 µM | [5] 31.8 µM

CO/C=C(/C(=O)OC)c1ccccc1Oc1cc(Oc2ccccc2C#N)ncn1
inactive: [4] | [10]

CCOP(=S)(OCC)SCn1c(=O)oc2cc(Cl)ccc21
active: [4] 31.8 µM | [5] 4.26 µM
inactive: [1] | [8] | [2] | [6]

C#CCOS(=O)OC1CCCCC1Oc1ccc(C(C)(C)C)cc1 (stereo not drawn)
active: [1] 16.1 µM | [8] 4.55 µM | [4] 100 µM | [5] 12.1 µM
inactive: [7]

C=CC1(C)OC(=O)N(c2cc(Cl)cc(Cl)c2)C1=O (stereo not drawn)
active: [4] 142 µM | [5] 3.58 µM
inactive: [1] | [2] | [7] | [6]
